Assay outcomes as filed in PubChem.
Hits are enriched below; roughly 0.97% of the tested compounds scored in any of these assays.
NOD2-RIPK2 inh – NOD2-RIPK2 binding disruptors in cells, primary screen, fluorescence, CHO cells, BLA complementation. Receptor-interacting serine/threonine-protein kinase 2 (Homo sapiens), O43353. CCF4 ratio. inhibition, % at 4.98 µM. 360,000 tested, 0.38% active; in the data active means inhibition above about 21%;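 further: 0% = vehicle only and 100% = reference blocker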
NTR1 agonist – agonists of human NTR1, primary screen, imaging, U2OS cells, beta-arrestin-GFP, high content; Neurotensin receptor type 1 (Homo sapiens), P30989; NTR1-U2OS beta-arrestin-GFP spot imaging, agonist mode; activation, % at 20 µM; 330,000 tested, 0.17% active;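 active means activation at or above 40% of the spot to cytoplasm intensity ratio, with at least 20 cells analyzed; inconclusive means wells under 20 cells, flagged as cytotoxic or low count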;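 further: 0% = DMSO without peptide and 100% = 100 nM NTR1 peptide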
TLR4-MyD88 BLA – inhibitors of TLR4-MyD88 association in cells, primary screen, cell-based, HeLa CL3-4, BLA complementation, FRET ratio; HeLa CL3-4 TLR4/MyD88 BLA complementation; 200,000 tested, 0.18% active; inhibition, % at 8.4 µM; in the data active means inhibition above about 25%;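 further: 0% = vehicle and 100% = reference inhibitor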
A1 inh – caspase 3/7 activation in MEF A1-2A-BIM cells, primary screen, A1 inhibitor project, cell-based, luminescence, HTS; Caspase-Glo 3/7 luminescence, 3 h; percent of clofoctol response, vehicle zero; caspase activation, % (no concentration beside the values); 330,000 tested, 0.066% active; AID 2462, 2010;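 active means over half of replicate activation scores above 10%, or exactly half above 10 with the replicate mean above 10; inconclusive means replicate mean below 10 yet half the replicates above 10; inactive means over half of replicates below 10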
B2AR ag – beta2AR agonists driving receptor internalization, primary screen, cell-based, FAP fluorogen, flow cytometry; AID 504454, 2011; Am2.2-beta2AR cells; response, % (test concentration not listed); Beta-2 adrenergic receptor (Homo sapiens), P07550; 340,000 tested, 0.43% active;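 active means response above a set limit, near 3 SD of response in nonfluorescent compounds, cut at about 42% in these data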
TLR9-MyD88 inh – inhibitors of TLR9-MyD88 association in cells, primary screen, cell-based, CHO, BLA complementation, fluorescence | Toll-like receptor 9 (Homo sapiens) + Myeloid differentiation primary response protein … | inhibition, % at 4.98 µM | CCF4 FRET ratio | 340,000 tested, 0.21% active | AID 504734, 2011;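 active means inhibition above the mean over all tested compounds plus 3 SD, cut at about 21% in these data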;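 further: 0% = DMSO only wells and 100% = clavulanate BLA inhibitor control wells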
Target sequence (Q99836 whole entry, looked up): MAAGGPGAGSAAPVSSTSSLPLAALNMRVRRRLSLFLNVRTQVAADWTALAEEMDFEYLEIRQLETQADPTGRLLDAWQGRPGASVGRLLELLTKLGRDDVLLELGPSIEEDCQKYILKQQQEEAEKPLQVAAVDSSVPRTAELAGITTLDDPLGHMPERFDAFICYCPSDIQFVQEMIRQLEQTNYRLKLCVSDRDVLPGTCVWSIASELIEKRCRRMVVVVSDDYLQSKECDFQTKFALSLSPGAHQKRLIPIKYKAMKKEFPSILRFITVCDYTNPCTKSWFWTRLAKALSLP
Target sequence (Q9NR96 whole entry, looked up): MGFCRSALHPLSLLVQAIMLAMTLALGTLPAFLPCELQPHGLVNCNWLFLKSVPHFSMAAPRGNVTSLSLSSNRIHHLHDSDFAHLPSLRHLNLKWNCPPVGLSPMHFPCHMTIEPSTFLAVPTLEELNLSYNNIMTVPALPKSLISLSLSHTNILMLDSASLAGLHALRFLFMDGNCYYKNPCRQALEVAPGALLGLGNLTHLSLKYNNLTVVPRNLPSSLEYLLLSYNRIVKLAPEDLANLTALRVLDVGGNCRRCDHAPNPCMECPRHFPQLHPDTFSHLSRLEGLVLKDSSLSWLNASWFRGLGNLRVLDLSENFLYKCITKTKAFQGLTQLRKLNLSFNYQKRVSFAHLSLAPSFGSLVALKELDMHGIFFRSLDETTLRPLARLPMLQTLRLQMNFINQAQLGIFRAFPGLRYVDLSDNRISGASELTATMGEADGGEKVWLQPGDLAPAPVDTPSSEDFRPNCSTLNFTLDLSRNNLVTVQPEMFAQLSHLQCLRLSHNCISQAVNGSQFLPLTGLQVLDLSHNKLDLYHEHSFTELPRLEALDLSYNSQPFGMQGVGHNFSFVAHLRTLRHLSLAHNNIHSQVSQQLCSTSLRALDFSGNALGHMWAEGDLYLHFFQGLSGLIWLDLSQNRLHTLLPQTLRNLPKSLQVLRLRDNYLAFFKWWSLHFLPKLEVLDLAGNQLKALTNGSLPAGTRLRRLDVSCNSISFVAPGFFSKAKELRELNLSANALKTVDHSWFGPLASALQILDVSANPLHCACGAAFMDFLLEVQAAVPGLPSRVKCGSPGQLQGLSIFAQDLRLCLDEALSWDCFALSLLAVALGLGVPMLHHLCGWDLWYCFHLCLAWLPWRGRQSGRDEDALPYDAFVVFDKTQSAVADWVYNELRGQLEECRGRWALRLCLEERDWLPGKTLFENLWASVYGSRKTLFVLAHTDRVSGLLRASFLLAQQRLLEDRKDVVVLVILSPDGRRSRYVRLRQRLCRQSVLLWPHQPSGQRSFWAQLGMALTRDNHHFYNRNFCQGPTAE
B2AR ag CP1 – beta2AR agonists via receptor internalization, confirmation, cell-based, FAP fluorogen, flow cytometry, single point, cherry pick 1. percent response (surface receptor), % at 10 µM. shares compounds with B2AR ag. 1,100 tested, 25% active. AID 540358, 2011. Am2.2-beta2AR cells, FAP surface receptor; stronger effect = lower value;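 active means surface receptor percent response at or below 58%, roughly 3 SD from nonfluorescent compounds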
FAP fluor counter – counter-screen for beta-2AR agonists: fluorescence in Am2.2 cells. shares compounds with B2AR ag. FAP fluorogen flow cytometry, fluorescence counterscreen; stronger effect = lower value. calls only at 10 µM. 1,100 tested, under 10 active;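 active means percent response below a set limit in fluorescence channel 1 and below 50% in channel 8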
The depositor's hits bear a star; i = inactive; ? = inconclusive; · = no result shown.

SMILES | NOD2-RIPK2 inh | NTR1 agonist | TLR4-MyD88 BLA | A1 inh | B2AR ag | TLR9-MyD88 inh | B2AR ag CP1 | FAP fluor counter
N#Cc1ccc2c(c1)nnn2-c1ccccc1 | -14.8 | -0.7 | · | 0.9 | -4.4 | · | · | ·
O=C(c1ccc(OC2CCN(Cc3cccc(F)c3)CC2)cc1)N1CCCCC1 | 1.4 | -0.5 | · | -0.3 | 3.5 | 8.1 | · | ·
COc1ccc(-c2ccc3c(c2)S(=O)(=O)c2cccc(C(=O)NC4CCCC4)c2C3=O)cc1OC | 0.2 | 1.2 | · | 0.2 | -8.4 | -5.9 | · | ·
Cn1c(N)c(C(=O)CSc2nnc(-c3ccccc3F)n2C2CC2)c(=O)n(C)c1=O | -0.9 | 4.3 | 4.0 | 1.2 | -7.3 | -8.9 | · | ·
Cc1oc(-c2ccccc2)nc1C(=O)OCC(=O)NCc1ccccc1 | 0.1 | -0.9 | · | 0.3 | 9.8 | 2.1 | · | ·
Cc1ccc(Cl)cc1N1CCN(C(=O)CNC(=O)c2ccc(Br)o2)CC1 | 6.9 | 1.2 | · | -0.3 | 8.9 | -15.7 | · | ·
O=C(CCS(=O)(=O)c1ccccc1)N(CCCN1CCOCC1)c1nc2c(F)cccc2s1 | 9.4 | 15.2 | · | 0.5 | 111.2* | 4.0 | 81.9 | i
N#Cc1ccc(-c2cccnc2)nc1SCc1ccc(Cl)cc1Cl | -9.8 | 10.0 | 3.0 | 0.2 | 51.7* | 8.0 | 71.1 | i
Cc1ccc(SCC(=O)Nc2ccc(-c3nnc(-c4ccco4)o3)cc2)cc1 | -3.0 | 1.4 | -1.9 | -0.8 | 81.6* | -0.6 | 34.3* | i
CCN(CC)c1ccc(C(=O)NNC(=O)CCNC(=O)c2ccccc2)cc1 | -11.7 | 3.8 | · | -0.5 | 1.1 | 0.2 | · | ·
Cc1cccc(C)c1NC(=O)CN1CCN(CCCC(c2ccc(F)cc2)c2ccc(F)cc2)CC1 | 17.5 | 21.3 | · | · | 20.1 | -3.1 | 104.0 | i
COc1cc(OC)cc(C(=O)Oc2c(CN3CCOCC3)cc(Cl)c3cccnc23)c1 | -8.5 | 2.3 | · | 0.6 | -4.9 | -9.2 | 88.7 | i
CNC(=O)OCc1ncn(-c2ccccc2)c1COC(=O)NC | -9.2 | · | · | · | · | · | · | ·
CCOc1ccc(NC(=O)Cn2nnc(-c3ccccc3NC(=O)C3CC3)n2)cc1 | -9.8 | -1.5 | -9.0 | -0.1 | -3.3 | 8.7 | 123.0 | i
CC(=O)c1c(C(C)=O)c(C)n(Cc2ccccc2)c1C | -2.1 | 3.3 | -5.8 | 0.3 | -7.2 | 0.3 | · | ·
CCOc1ccc(CCNC(=O)c2ccc(NC3=NC4CS(=O)(=O)CC4S3)cc2)cc1 (stereo not given) | -5.4 | -0.4 | · | 0.4 | 2.9 | -5.0 | · | ·
CCc1nnc(NC(=O)c2ccc(NC(=O)C(C)C)cc2)s1 | -8.1 | 2.3 | 2.8 | 3.1 | -2.6 | -4.0 | · | ·
CCCCCC1CCC(c2n[nH]c(=S)n2C)CC1 (stereo not given) | -7.8 | 3.4 | 3.2 | 0.1 | -4.1 | 6.1 | 110.4 | i
COc1cc(NC(=O)c2ccc3c(c2)OCO3)ccc1NC(=O)c1ccco1 | 7.0 | -2.6 | 0.9 | -6.9 | -0.6 | -5.1 | 112.3 | i
CN(C(=O)c1ccc(NC(=O)Cc2cccc(NC(=O)C3CCN(C(=O)C4CCCCC4)CC3)c2)cc1)C1CCCC1 | -4.2 | -0.8 | · | 0.1 | 54.1* | -12.9 | 92.4 | i
COc1ccc(C(=O)Oc2c(CN3CCOCC3)cc(Cl)c3cccnc23)cc1OC | · | 0.0 | 0.8 | 0.3 | · | · | · | ·
Cc1cc(S(=O)(=O)N2CCOCC2)ccc1OCC(=O)Nc1ccccc1C(F)(F)F | 1.4 | -0.2 | · | 0.3 | -1.2 | 2.5 | 97.4 | i
CC(C)(C)c1ccc(C(=O)NCCCN2CCN(CCCNC(=O)c3ccc(C(C)(C)C)cc3)CC2)cc1 | -4.2 | 24.3 | 6.0 | -0.5 | 48.7* | -7.2 | 81.4 | i
Cc1cccc(NC(=S)NCc2ccc3c(c2)OCO3)c1C | 3.0 | 1.4 | -2.0 | 0.4 | 4.8 | -1.1 | · | ·
COc1ccc(CCNC(=O)Nc2ccc3c(c2)c(=O)n(C)n3CC=C(C)C)cc1OC | 0.9 | · | · | · | · | · | · | ·
SMILES | NOD2-RIPK2 inh | NTR1 agonist | TLR4-MyD88 BLA | A1 inh | B2AR ag | TLR9-MyD88 inh | B2AR ag CP1 | FAP fluor counter
Cc1ccccc1NNC(=O)C(=O)NNc1ccccc1C | 0.4 | -0.3 | · | -0.4 | 4.1 | 4.9 | · | ·
CSCCC(C(=O)Nc1c(C)cccc1C)n1c(-c2cnc(C)cn2)nc2ccccc21 (stereo not given) | -8.2 | · | · | · | · | · | · | ·
CCOC(=O)CS(=O)(=O)c1ccccc1 | -10.7 | -5.4 | 9.5 | -0.5 | 2.8 | -6.0 | · | ·
O=C(NC1CCCCC1)C(c1ccncc1)n1c(=O)c(-c2ccccc2)nc2ccccc21 (stereo not given) | -3.9 | · | · | · | · | · | · | ·
Cc1ccc(S(=O)(=O)N2CCN(C(=O)COC(=O)c3ccc(O)cc3)CC2)c(C)c1 | -2.4 | 0.7 | · | 0.6 | 10.3 | -6.1 | · | ·
NC(=O)CC(NC(=O)c1ccccc1)c1ccc(NCCCN2CCCC2=O)c([N+](=O)[O-])c1 (stereo not given) | -0.9 | -2.3 | · | 0.4 | 90.1* | -0.3 | 36.3* | i
COC(=O)Cc1cn(-c2ncc(C(F)(F)F)cc2Cl)c2ccccc12 | -5.5 | 0.2 | 0.4 | -0.7 | 2.2 | -1.8 | · | ·
O=C1C(=O)c2ccccc2C(O)=C1c1ccccc1F | -5.7 | 0.4 | · | 1.6 | -8.2 | -4.6 | · | ·
CCCc1nc2oc3c(NCCN(C)C)ncnc3c2c2c1CCCC2 | -0.1 | 12.9 | 4.7 | 0.8 | 14.4 | 5.8 | 129.7 | i
CCC(C)NC(=O)c1cnn2c1NC(c1cccs1)CC2C(F)(F)F (stereo not given) | 2.1 | -0.2 | -7.7 | -0.1 | -2.3 | -11.5 | · | ·
COc1ccc(C(=O)C(CCC(CNC(C)(C)C)C(=O)c2ccc(OC)cc2)CNC(C)(C)C)cc1 (stereo not given) | 16.2 | · | -0.8 | 0.7 | 53.9* | 16.2 | 80.2 | i
CC(C)C(=O)Nc1ccc(-c2nc3cccnc3o2)cc1 | -13.5 | -0.3 | -6.1 | -1.4 | 30.2 | -92.9 | · | ·
CC(C)C(=O)N1CCN(c2ccc(NC(=O)c3ccc([N+](=O)[O-])o3)cc2)CC1 | 15.2 | 6.4 | 0.9 | 0.8 | 3.9 | 1.2 | · | ·
